# Reference: PMC11062922 (Nature Chemical Biology, 2023)
# Like-named read-outs stand apart in the source and are kept apart here.
# Experiments:
# SYK = conditions: read-out: apparent Kd, n = 1
# TNK2 = conditions: read-out: apparent Kd, n = 1
# [1] = compound concentrations:100 nM and 1000 nM (sheet 'Lestaurtinib' of Supplementary Table 1),run:Lestaurtinib_02748_R1,Plate:MR024
# [2] = compound concentrations:100 nM and 1000 nM (sheet 'Lestaurtinib' of Supplementary Table 1),run:Lestaurtinib_02752_R1,Plate:MR025
# [3] = compound concentrations:100 nM and 1000 nM (sheet 'Lestaurtinib' of Supplementary Table 1),run:Lestaurtinib_02752_R2,Plate:MR025
# [4] = compound concentrations:100 nM and 1000 nM (sheet 'Lestaurtinib' of Supplementary Table 1),run:Lestaurtinib_02765_R2,Plate:MR026
# [5] = compound concentrations:100 nM and 1000 nM (sheet 'Lestaurtinib' of Supplementary Table 1),run:Lestaurtinib_02765_R3,Plate:MR026
# [6] = compound concentrations:100 nM and 1000 nM (sheet 'Lestaurtinib' of Supplementary Table 1),run:Lestaurtinib_02766_R1,Plate:MR027
# [7] = compound concentrations:100 nM and 1000 nM (sheet 'Lestaurtinib' of Supplementary Table 1),run:Lestaurtinib_02766_R3,Plate:MR027
# [8] = compound concentrations:100 nM and 1000 nM (sheet 'Lestaurtinib' of Supplementary Table 1),run:Lestaurtinib_02768_R1,Plate:MR028
# [9] = compound concentrations:100 nM and 1000 nM (sheet 'Lestaurtinib' of Supplementary Table 1),run:Lestaurtinib_02768_R2,Plate:MR028
# [10] = compound concentrations:100 nM and 1000 nM (sheet 'Lestaurtinib' of Supplementary Table 1),run:Lestaurtinib_02795_R1,Plate:MR022
# [11] = compound concentrations:100 nM and 1000 nM (sheet 'Lestaurtinib' of Supplementary Table 1),run:Lestaurtinib_02795_R3,Plate:MR022
# [12] = compound concentrations:100 nM and 1000 nM (sheet 'Lestaurtinib' of Supplementary Table 1),run:Lestaurtinib_02802_R1,Plate:MR029
# [13] = compound concentrations:100 nM and 1000 nM (sheet 'Lestaurtinib' of Supplementary Table 1),run:Lestaurtinib_02802_R3,Plate:MR029
# [14] = compound concentrations:100 nM and 1000 nM (sheet 'Lestaurtinib' of Supplementary Table 1),run:Lestaurtinib_02896_R1,Plate:MR030
# [15] = compound concentrations:100 nM and 1000 nM (sheet 'Lestaurtinib' of Supplementary Table 1),run:Lestaurtinib_02896_R3,Plate:MR030
# [16] = compound concentrations:100 nM and 1000 nM (sheet 'Lestaurtinib' of Supplementary Table 1),run:Lestaurtinib_03172_R3,Plate:MR031
# [17] = compound concentrations:100 nM and 1000 nM (sheet 'Lestaurtinib' of Supplementary Table 1),run:Lestaurtinib_03252_R1,Plate:MR032
# [18] = compound concentrations:100 nM and 1000 nM (sheet 'Lestaurtinib' of Supplementary Table 1),run:Lestaurtinib_03260_R3,Plate:MR033
substance,measurement,setting,value
Lestaurtinib,potency estimated from few doses,SYK; [1],393 nM
same,potency estimated from few doses,"SYK; compound concentrations:100 nM and 1000 nM (sheet 'Lestaurtinib' of Supplementary Table 1),run:Lestaurtinib_02748_R2,Plate:MR024",196 nM
same,potency estimated from few doses,SYK; [2],510 nM
same,potency estimated from few doses,SYK; [3],136 nM
same,potency estimated from few doses,SYK; [4],169 nM
same,potency estimated from few doses,SYK; [5],182 nM
same,potency estimated from few doses,SYK; [6],211 nM
same,potency estimated from few doses,SYK; [7],441 nM
same,potency estimated from few doses,SYK; [8],484 nM
same,potency estimated from few doses,SYK; [9],424 nM
same,potency estimated from few doses,SYK; [10],460 nM
same,potency estimated from few doses,"SYK; compound concentrations:100 nM and 1000 nM (sheet 'Lestaurtinib' of Supplementary Table 1),run:Lestaurtinib_02795_R2,Plate:MR022",141 nM
same,potency estimated from few doses,SYK; [11],259 nM
same,potency estimated from few doses,SYK; [12],239 nM
same,potency estimated from few doses,SYK; [13],451 nM
same,potency estimated from few doses,SYK; [14],253 nM
same,potency estimated from few doses,SYK; [15],217 nM
same,potency estimated from few doses,"SYK; compound concentrations:100 nM and 1000 nM (sheet 'Lestaurtinib' of Supplementary Table 1),run:Lestaurtinib_03172_R2,Plate:MR031",595 nM
same,potency estimated from few doses,SYK; [16],400 nM
same,potency estimated from few doses,SYK; [17],149 nM
same,potency estimated from few doses,"SYK; compound concentrations:100 nM and 1000 nM (sheet 'Lestaurtinib' of Supplementary Table 1),run:Lestaurtinib_03252_R2,Plate:MR032",222 nM
same,potency estimated from few doses,"SYK; compound concentrations:100 nM and 1000 nM (sheet 'Lestaurtinib' of Supplementary Table 1),run:Lestaurtinib_03260_R2,Plate:MR033",224 nM
same,potency estimated from few doses,SYK; [18],130 nM
same,potency estimated from few doses,"TNK2; compound concentrations:100 nM and 1000 nM (sheet 'Lestaurtinib' of Supplementary Table 1),run:Lestaurtinib_02339_R3,Plate:MR001",44 nM
same,potency estimated from few doses,"TNK2; compound concentrations:100 nM and 1000 nM (sheet 'Lestaurtinib' of Supplementary Table 1),run:Lestaurtinib_02364_R1,Plate:MR002",69.8 nM
same,potency estimated from few doses,"TNK2; compound concentrations:100 nM and 1000 nM (sheet 'Lestaurtinib' of Supplementary Table 1),run:Lestaurtinib_02364_R2,Plate:MR002",56.4 nM
same,potency estimated from few doses,"TNK2; compound concentrations:100 nM and 1000 nM (sheet 'Lestaurtinib' of Supplementary Table 1),run:Lestaurtinib_02364_R3,Plate:MR002",61.3 nM
same,potency estimated from few doses,"TNK2; compound concentrations:100 nM and 1000 nM (sheet 'Lestaurtinib' of Supplementary Table 1),run:Lestaurtinib_02367_R1,Plate:MR003",66.6 nM
same,potency estimated from few doses,"TNK2; compound concentrations:100 nM and 1000 nM (sheet 'Lestaurtinib' of Supplementary Table 1),run:Lestaurtinib_02367_R2,Plate:MR003",52.8 nM
same,potency estimated from few doses,"TNK2; compound concentrations:100 nM and 1000 nM (sheet 'Lestaurtinib' of Supplementary Table 1),run:Lestaurtinib_02381_R1,Plate:MR004",50 nM
same,potency estimated from few doses,"TNK2; compound concentrations:100 nM and 1000 nM (sheet 'Lestaurtinib' of Supplementary Table 1),run:Lestaurtinib_02381_R2,Plate:MR004",65.5 nM
same,potency estimated from few doses,"TNK2; compound concentrations:100 nM and 1000 nM (sheet 'Lestaurtinib' of Supplementary Table 1),run:Lestaurtinib_02407_R3,Plate:MR005",54.4 nM
same,potency estimated from few doses,"TNK2; compound concentrations:100 nM and 1000 nM (sheet 'Lestaurtinib' of Supplementary Table 1),run:Lestaurtinib_02422_R1,Plate:MR006",44.1 nM
same,potency estimated from few doses,"TNK2; compound concentrations:100 nM and 1000 nM (sheet 'Lestaurtinib' of Supplementary Table 1),run:Lestaurtinib_02422_R3,Plate:MR006",48 nM
same,potency estimated from few doses,"TNK2; compound concentrations:100 nM and 1000 nM (sheet 'Lestaurtinib' of Supplementary Table 1),run:Lestaurtinib_02437_R3,Plate:MR007",14.1 nM
same,potency estimated from few doses,"TNK2; compound concentrations:100 nM and 1000 nM (sheet 'Lestaurtinib' of Supplementary Table 1),run:Lestaurtinib_02438_R2,Plate:MR008",43.2 nM
same,potency estimated from few doses,"TNK2; compound concentrations:100 nM and 1000 nM (sheet 'Lestaurtinib' of Supplementary Table 1),run:Lestaurtinib_02443_R2,Plate:MR009",44.4 nM
same,potency estimated from few doses,"TNK2; compound concentrations:100 nM and 1000 nM (sheet 'Lestaurtinib' of Supplementary Table 1),run:Lestaurtinib_02443_R3,Plate:MR009",62 nM
same,potency estimated from few doses,"TNK2; compound concentrations:100 nM and 1000 nM (sheet 'Lestaurtinib' of Supplementary Table 1),run:Lestaurtinib_02473_R1,Plate:MR010",52.5 nM
same,potency estimated from few doses,"TNK2; compound concentrations:100 nM and 1000 nM (sheet 'Lestaurtinib' of Supplementary Table 1),run:Lestaurtinib_02473_R3,Plate:MR010",23.2 nM
same,potency estimated from few doses,"TNK2; compound concentrations:100 nM and 1000 nM (sheet 'Lestaurtinib' of Supplementary Table 1),run:Lestaurtinib_02482_R1,Plate:MR011",54.7 nM
same,potency estimated from few doses,"TNK2; compound concentrations:100 nM and 1000 nM (sheet 'Lestaurtinib' of Supplementary Table 1),run:Lestaurtinib_02482_R2,Plate:MR011",59.1 nM
same,potency estimated from few doses,"TNK2; compound concentrations:100 nM and 1000 nM (sheet 'Lestaurtinib' of Supplementary Table 1),run:Lestaurtinib_02482_R3,Plate:MR011",60.1 nM
same,potency estimated from few doses,"TNK2; compound concentrations:100 nM and 1000 nM (sheet 'Lestaurtinib' of Supplementary Table 1),run:Lestaurtinib_02487_R1,Plate:MR012",51.2 nM
same,potency estimated from few doses,"TNK2; compound concentrations:100 nM and 1000 nM (sheet 'Lestaurtinib' of Supplementary Table 1),run:Lestaurtinib_02487_R3,Plate:MR012",44.6 nM
same,potency estimated from few doses,"TNK2; compound concentrations:100 nM and 1000 nM (sheet 'Lestaurtinib' of Supplementary Table 1),run:Lestaurtinib_02496_R2,Plate:MR013",48.4 nM
same,potency estimated from few doses,"TNK2; compound concentrations:100 nM and 1000 nM (sheet 'Lestaurtinib' of Supplementary Table 1),run:Lestaurtinib_02496_R3,Plate:MR013",38.5 nM
same,potency estimated from few doses,"TNK2; compound concentrations:100 nM and 1000 nM (sheet 'Lestaurtinib' of Supplementary Table 1),run:Lestaurtinib_02566_R1,Plate:MR014",51.6 nM
same,potency estimated from few doses,"TNK2; compound concentrations:100 nM and 1000 nM (sheet 'Lestaurtinib' of Supplementary Table 1),run:Lestaurtinib_02566_R2,Plate:MR014",58.8 nM
same,potency estimated from few doses,"TNK2; compound concentrations:100 nM and 1000 nM (sheet 'Lestaurtinib' of Supplementary Table 1),run:Lestaurtinib_02572_R1,Plate:MR015",37.5 nM
same,potency estimated from few doses,"TNK2; compound concentrations:100 nM and 1000 nM (sheet 'Lestaurtinib' of Supplementary Table 1),run:Lestaurtinib_02572_R2,Plate:MR015",46.2 nM
same,potency estimated from few doses,"TNK2; compound concentrations:100 nM and 1000 nM (sheet 'Lestaurtinib' of Supplementary Table 1),run:Lestaurtinib_02572_R3,Plate:MR015",49.3 nM
same,potency estimated from few doses,"TNK2; compound concentrations:100 nM and 1000 nM (sheet 'Lestaurtinib' of Supplementary Table 1),run:Lestaurtinib_02577_R1,Plate:MR016",55.6 nM
same,potency estimated from few doses,"TNK2; compound concentrations:100 nM and 1000 nM (sheet 'Lestaurtinib' of Supplementary Table 1),run:Lestaurtinib_02577_R2,Plate:MR016",56.4 nM
same,potency estimated from few doses,"TNK2; compound concentrations:100 nM and 1000 nM (sheet 'Lestaurtinib' of Supplementary Table 1),run:Lestaurtinib_02577_R3,Plate:MR016",62.6 nM
same,potency estimated from few doses,"TNK2; compound concentrations:100 nM and 1000 nM (sheet 'Lestaurtinib' of Supplementary Table 1),run:Lestaurtinib_02584_R1,Plate:MR017",56.4 nM
same,potency estimated from few doses,"TNK2; compound concentrations:100 nM and 1000 nM (sheet 'Lestaurtinib' of Supplementary Table 1),run:Lestaurtinib_02584_R2,Plate:MR017",64.8 nM
same,potency estimated from few doses,"TNK2; compound concentrations:100 nM and 1000 nM (sheet 'Lestaurtinib' of Supplementary Table 1),run:Lestaurtinib_02601_R1,Plate:MR018",77.3 nM
same,potency estimated from few doses,"TNK2; compound concentrations:100 nM and 1000 nM (sheet 'Lestaurtinib' of Supplementary Table 1),run:Lestaurtinib_02606_R1,Plate:MR019",55.6 nM
same,potency estimated from few doses,"TNK2; compound concentrations:100 nM and 1000 nM (sheet 'Lestaurtinib' of Supplementary Table 1),run:Lestaurtinib_02606_R3,Plate:MR019",54.4 nM
same,potency estimated from few doses,"TNK2; compound concentrations:100 nM and 1000 nM (sheet 'Lestaurtinib' of Supplementary Table 1),run:Lestaurtinib_02624_R2,Plate:MR020",52.3 nM
same,potency estimated from few doses,"TNK2; compound concentrations:100 nM and 1000 nM (sheet 'Lestaurtinib' of Supplementary Table 1),run:Lestaurtinib_02724_R2,Plate:MR021",56.1 nM
same,potency estimated from few doses,"TNK2; compound concentrations:100 nM and 1000 nM (sheet 'Lestaurtinib' of Supplementary Table 1),run:Lestaurtinib_02741_R2,Plate:MR023",224 nM
same,potency estimated from few doses,TNK2; [1],38.5 nM
same,potency estimated from few doses,"TNK2; compound concentrations:100 nM and 1000 nM (sheet 'Lestaurtinib' of Supplementary Table 1),run:Lestaurtinib_02748_R3,Plate:MR024",52.3 nM
same,potency estimated from few doses,TNK2; [2],57.7 nM
same,potency estimated from few doses,TNK2; [3],46.1 nM
same,potency estimated from few doses,TNK2; [4],115 nM
same,potency estimated from few doses,TNK2; [5],75.6 nM
same,potency estimated from few doses,TNK2; [6],51.8 nM
same,potency estimated from few doses,"TNK2; compound concentrations:100 nM and 1000 nM (sheet 'Lestaurtinib' of Supplementary Table 1),run:Lestaurtinib_02766_R2,Plate:MR027",15.7 nM
same,potency estimated from few doses,TNK2; [7],41.6 nM
same,potency estimated from few doses,TNK2; [8],60 nM
same,potency estimated from few doses,TNK2; [9],56.1 nM
same,potency estimated from few doses,TNK2; [10],49.4 nM
same,potency estimated from few doses,TNK2; [11],160 nM
same,potency estimated from few doses,TNK2; [12],71.2 nM
same,potency estimated from few doses,TNK2; [13],9.76 nM
same,potency estimated from few doses,TNK2; [14],61.8 nM
same,potency estimated from few doses,TNK2; [15],53.9 nM
same,potency estimated from few doses,"TNK2; compound concentrations:100 nM and 1000 nM (sheet 'Lestaurtinib' of Supplementary Table 1),run:Lestaurtinib_03172_R1,Plate:MR031",45.6 nM
same,potency estimated from few doses,TNK2; [16],48.7 nM
same,potency estimated from few doses,TNK2; [17],75.4 nM
same,potency estimated from few doses,"TNK2; compound concentrations:100 nM and 1000 nM (sheet 'Lestaurtinib' of Supplementary Table 1),run:Lestaurtinib_03260_R1,Plate:MR033",115 nM
same,potency estimated from few doses,TNK2; [18],59.2 nM
